# Data: the supplement of paper PMC7801607
# Tests used:
# CHO = experiment: % viability of CHO cells (MTT); higher = less toxic; settings: 48 h
# Summary of the method: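 CHO cells seeded at 10^6 cells/well were exposed to compound at 2 or 20 µM for 48 h. Survival, as percent of untreated cells, was measured with the colorimetric tetrazolium (MTT) assay.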
# HepG2-A16-CD81 = experiment: % inhibition of HepG2 viability (CellTiter-Glo); higher = more toxic; settings: 5 µM
# [1] = system: Plasmodium falciparum NF54 stage IV/V gametocytes; experiment: % inhibition of gametocyte viability (PrestoBlue); higher = more inhibition; settings: 48 h
# Summary of the method: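 Compound was tested at 1 or 5 µM against Stage IV/V NF54 gametocytes plated at 100 µL/well (2% gametocytaemia, 5% haematocrit). After 48 h of stationary, hypoxic incubation at 37 °C, 10 µL PrestoBlue was added for 2 h before reading 612 nm fluorescence from 70 µL of transferred supernatant. Gametocyte viability inhibition, as a percentage, was scaled against vehicle and kill controls from a single run.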
# [2] = system: Plasmodium falciparum NF54 asexual blood stage; experiment: % inhibition of asexual blood stage proliferation (pLDH); higher = more inhibition; settings: 72 h
# Summary of the method: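 In 96-well plates, compound at 2 or 20 µM was added to Plasmodium falciparum NF54 ring-stage cultures (1% haematocrit, 2% parasitaemia). Plates were incubated for 72 h at 37 °C in 4% CO2, 3% O2 and 93% N2, and survival was then read at 620 nm using the parasite lactate dehydrogenase assay. Inhibition of asexual proliferation, expressed as a percentage, was normalised to controls.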
# [3] = system: Plasmodium falciparum NF54 stage IV/V gametocytes; experiment: % inhibition of gametocyte viability (ATP bioluminescence); higher = more inhibition; settings: 24 h
# Summary of the method: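 Density gradients were used to enrich stage IV/V NF54 gametocytes, which were then seeded into 96-well plates at 30,000 per well with compound at 1 or 5 µM. The plates were incubated at 37 °C for 24 h, and ATP was measured with the Promega BacTiter Glo bioluminescence system. Percent inhibition of gametocyte viability was normalised to the plate controls from a single run.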
# [4] = system: Plasmodium falciparum NF54 stage IV/V gametocytes; experiment: % inhibition of gametocyte viability (luciferase reporter); higher = more inhibition; settings: 48 h
# Summary of the method: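 Percent inhibition came from luminescence and was normalised to controls in a single run. Gametocytes (stage IV/V, NF54-Pfs16-GFP-Luc line, 2% gametocytaemia, 2% haematocrit) were treated with compound at 1 or 5 µM and incubated for 48 h at 37 °C without agitation under hypoxia. Readings used 30 µL lysate with 30 µL Promega luciferin substrate on a GloMax-Multi+ reader, integrating for 10 s.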
# [5] = system: Plasmodium berghei ANKA liver stage in HepG2-A16-CD81; experiment: % inhibition of liver stage parasite viability (luciferase); higher = more inhibition; settings: 5 µM; 48 h
# Method: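 Single-concentration screen of the MMV Pandemic Response Box. P. falciparum NF54 asexual blood stages: pLDH assay, 72 h at 37 °C, 2 and 20 µM, n=2. Stage IV/V gametocytes (NF54): luciferase reporter (NF54-Pfs16-GFP-Luc, 48 h), ATP bioluminescence (24 h) and PrestoBlue (48 h) at 1 and 5 µM, n=1. P. berghei liver stage (luciferase in HepG2-A16-CD81, 48 h post infection) at 5 µM, n=4. All normalised to DMSO and kill controls as % inhibition.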
# 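Wherever % inhibition of HepG2 viability (CellTiter-Glo) is given: HepG2-A16-CD81 hepatoma cells plated as in the liver-stage assay but without sporozoites, with DMSO wells as negative and 25 µM puromycin as positive control.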
SMILES,% viability of CHO cells (CHO; 2 µM) [%],% viability of CHO cells (CHO; 20 µM) [%],% inhibition of HepG2 viability (HepG2-A16-CD81) [%],% inhibition of gametocyte viability ([1]; 1 µM) [%],% inhibition of gametocyte viability ([1]; 5 µM) [%],% inhibition of asexual blood stage proliferation ([2]; 2 µM) [%],% inhibition of asexual blood stage proliferation ([2]; 20 µM) [%],% inhibition of gametocyte viability ([3]; 1 µM) [%],% inhibition of gametocyte viability ([3]; 5 µM) [%],% inhibition of gametocyte viability ([4]; 1 µM) [%],% inhibition of gametocyte viability ([4]; 5 µM) [%],% inhibition of liver stage parasite viability [5] [%]
OC1O[C@H](CSc2ccc(F)cc2)[C@@H](O)[C@H]1O (stereo partly specified),84.4,-2.31,-4.06,< 0,18.7,91.2,90.9,< 0,< 0,< 0,0.415,31.6
COc1nc2ccc(Br)cc2cc1[C@@H](c1ccccc1)[C@@](O)(CCN(C)C)c1cccc2ccccc12,107,140,-0.302,< 0,< 0,82.9,101,< 0,49.3,14.4,19.2,31.1
OCCCCn1cnc2c(O)nc(NCc3ccc(Cl)c(Cl)c3)nc21,95.4,106,5.96,< 0,< 0,18.9,91.1,< 0,< 0,< 0,< 0,7.89
C[C@@H](NC(=O)c1ccccc1-c1ccccc1)B(O)O,84,94,7.46,10.1,30.5,-8.74,-3.48,3.08,< 0,< 0,< 0,19.8
Nc1nc(=O)c(Br)c(-c2cccc(Cl)c2)[nH]1,102,109,6.4,9.16,21,18.2,68.9,4.05,< 0,< 0,5.01,-7.9
O=C(NNC(=S)Nc1ccc(Cl)cc1)c1ccncc1,116,76.6,4.57,6.58,< 0,3.73,-4.99,< 0,< 0,< 0,< 0,5.18
O=S(=O)(Nc1ccccc1)c1ccc(NC(=S)Nc2ccccc2)cc1,84.1,81.9,-1.98,7.06,6.95,43.6,45.2,< 0,< 0,< 0,< 0,25.7
CC[C@@]1(O)C(=O)OCc2c1cc1n(c2=O)Cc2cc3c([N+](=O)[O-])cccc3nc2-1,128,99.3,65.7,< 0,< 0,10.9,66.6,5.04,< 0,< 0,< 0,62.8
CC(C)C(=O)N[C@H]1[C@H]([C@H](O)[C@H](O)CO)OC(C(=O)O)=C[C@@H]1N=[N+]=[N-],91.9,113,5.84,< 0,14.9,9.36,29.6,1.53,< 0,< 0,< 0,10.3
O[C@@](Cn1cnnn1)(c1ccc(F)cc1F)C(F)(F)c1ccc(-c2ccc(OCC(F)(F)F)cc2)cn1,92.3,95.9,13,1.61,22.4,7.2,82.5,< 0,25.9,< 0,3.57,40
COc1ccc2c(c1)cc(CNC(=O)c1cc3ccccc3o1)n2CC(=O)O,90.6,111,3.58,< 0,26,-3.06,7.62,1.71,< 0,< 0,< 0,24.3
CC(=O)Oc1ccccc1C(=O)Nc1ncc([N+](=O)[O-])s1,91.3,111,3.62,14.9,28.5,14.2,71.2,10.5,5,0.222,17.6,65.9
CS(=O)(=O)c1ccc(Oc2ccc(Cl)cc2)cc1,98.9,121,-1.85,21.5,13.8,28.1,69.1,< 0,< 0,< 0,< 0,9.76
NC(=O)c1[nH]c2ccc(S(N)(=O)=O)cc2c1-c1ccccc1,93.5,98.8,8.64,< 0,19.1,16.9,72.7,< 0,< 0,11.7,< 0,21.9
CCCCCCCCCN1C[C@@H](O)[C@H](O)[C@@H](O)[C@@H]1CO,94.1,58.9,4.62,< 0,3.2,38.4,25.3,< 0,< 0,2.02,2.49,-1.14
Nc1nc(N)c2c(Sc3ccccc3)cccc2n1,107,100,13.7,< 0,4.25,47.8,77.9,< 0,2.83,< 0,< 0,48.9
CCCCc1ccc(-c2cc(C(=O)O)cc(-c3ccc(Cl)cc3)n2)cc1,93.4,108,14.4,9.55,12.3,43,102,< 0,< 0,0.176,8.67,40
CCN(CC)CCn1c(=N)n(CC(O)COc2ccc(Cl)cc2Cl)c2ccccc21 (stereo unspecified),98.9,0.284,2.98,< 0,< 0,95.4,101,82.2,90.7,< 0,91.6,42.1
